The source of these data is PubChem BioAssay (Tox21).

Molecules are shown by their SMILES. Several values for one entry are separate records, joined by “and”; a condition that tells them apart may be missing. Equal values may be shown once. Unmarked numbers belong to inactive results. Results filed as inconclusive are left out. Activity calls are given as the source filed them. Unless noted, the call rests on the fitted dose curve; in most records, active means well fitted curve in the direction sought with a large enough effect in the repeat runs; inconclusive means weak or mixed curves; inactive means no such curve, though single readings can be large; an effect the other way counts as inactive or inconclusive.

Assay [1] can be described thus: qHTS assay for small molecules that induce genotoxicity in human embryonic kidney cells expressing luciferase-tagged ATAD5 (AID 651632). Further: nearly all actives have a fitted effect of over 15% in size. Summed up:
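Reporter cells (HEK293T) express luciferase-tagged ATAD5, a protein that accumulates after DNA damage. Treat 16 hr at 37C/5% CO2, add Amplite, wait 30 min at RT, and read luminescence.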
(qHTS replaces the single test concentration by a dilution series.)

Assay [2] in a line: qHTS assay for small molecule agonists of the p53 signaling pathway - cell viability (AID 651633; calls by dose curve;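 further: p53RE-bla HCT reporter cells with a stable beta-lactamase p53 reporter; series mostly up to about 83 µM; nearly all actives have a fitted effect of over 30% in size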). An outline of the steps:
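p53RE-bla cells, seeded at 4,000 per well and rested 5 h at 37 C/5% CO2, received compounds in DMSO for 16 h at 37 C. CellTiter-Glo was then added, and luminescence was read after 30 min at room temperature to gauge cytotoxicity.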

Assay [3] is described as follows: qHTS assay for small molecule disruptors of the mitochondrial membrane potential - cell viability (AID 720634; calls by dose curve;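 further: human HepG2 liver cancer cells; series mostly up to about 83 µM; nearly all actives have a fitted effect of over 20% in size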). An outline of the steps: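 Measuring cytotoxicity alongside mitochondrial potential, the screen quantified ATP by luminescence in HepG2 cells after 1 hr compound incubation and a 30 min room-temperature CellTiter-Glo step.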
A short description of assay [4]: qHTS assay to test for compound auto fluorescence at 535 nm (green) in HepG2 cells (AID 720675).
The nature of assay [5]: qHTS assay to test for compound auto fluorescence at 590 nm (red) in HEK293 cells (AID 720679). Summed up:
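Using HEK293 cells at 2,000 per well, the screen added 23 nL of each compound after cell attachment and incubated overnight (37C, 5% CO2). The plate reader then captured red-label fluorescence, Ex/Em 540/590nm.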

Assay [6] is described as follows: qHTS assay to test for compound auto fluorescence at 460 nm (blue) in HEK293 cell free culture (AID 720681). An outline of the steps: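 Test compounds were pinned into cell-free culture medium (DMEM with 10% FBS) and fluorescence was read directly at Ex/Em 405/460 nm. Signals were expressed as fluorescence equivalents of triamterene, with DMSO vehicle as control.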

The nature of assay [7]: qHTS assay to test for compound auto fluorescence at 535 nm (green) in HEK293 cell free culture (AID 720682). An outline of the steps: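 Fluorescein serves as the green reference fluorophore; each compound's intrinsic emission at 535 nm (excitation 485 nm) is reported as an equivalent amount of that dye, measured in serum-containing DMEM without cells.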
Assay [8] is described as follows: qHTS assay to test for compound auto fluorescence at 590 nm (red) in HepG2 cell free culture (AID 720684). An outline of the steps: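 Red fluorescence (540 nm excitation, 590 nm emission) was measured after compound transfer into cell-free MEM supplemented with 10% FBS. Values are equivalencies against Rose Bengal sodium.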
A short description of assay [9]: qHTS assay to test for compound auto fluorescence at 460 nm (blue) in HepG2 cell free culture (AID 720685). An outline of the steps: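 Compound (23 nL) or DMSO pinned into cell-free MEM with 10% FBS; blue fluorescence read at 405/460 nm excitation/emission, expressed as auto-fluorescence equivalency to triamterene.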
Assay [10] is described as follows: qHTS assay to test for compound auto fluorescence at 535 nm (green) in HepG2 cell free culture (AID 720686).
Assay [11] in a line: qHTS assay to test for compound auto fluorescence at 460 nm (blue) in HepG2 cells (AID 720687). Summed up:
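Cells (2,000/well in MEM with 10% FBS) attached overnight at 37 C, then were exposed to compound or DMSO for 1 hr at 37 C, 5% CO2. Fluorescence read at Ex/Em 405/460 nm, expressed as triamterene-equivalent signal.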

A short description of assay [12]: qHTS assay to identify small molecule antagonists of the androgen receptor (AR) signaling pathway - cell viability counter screen (AID 743033; further: nearly all actives have a fitted effect of over 45% in size).
The nature of assay [13]: qHTS assay to identify small molecule antagonists of the androgen receptor (AR) signaling pathway using the MDA cell line - cell viability counter screen (AID 743041; further: nearly all actives have a fitted effect of over 45% in size). An outline of the steps:
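MDA-kb2 AR-luc human breast carcinoma cells (MMTV-luciferase, AR/GR responsive) were treated with compounds plus R1881 agonist for 16 h at 37 °C. Viability was read as CellTiter-Fluor fluorescence in the same wells as the reporter assay.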

A short description of assay [14]: qHTS assay to identify small molecule antagonists of the estrogen receptor alpha (ER-alpha) signaling pathway - cell viability counter screen (AID 743074; calls by dose curve;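 further: HEK293 cells carrying ER-alpha-UAS-bla reporter stimulated with 17beta-estradiol; nearly all actives have a fitted effect of over 45% in size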).
Assay [15] is described as follows: qHTS assay to identify small molecule antagonists of the estrogen receptor alpha (ER-alpha) signaling pathway using the BG1 cell line - cell viability counter screen (AID 743081).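 Further: compound given together with 17beta-estradiol as the ER stimulus; series mostly up to about 70 µM; nearly all actives have a fitted effect of over 45% in size.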
A further assay addresses Aromatase (Homo sapiens) (UniProt P11511). The assay can be described thus: qHTS assay to identify aromatase inhibitors (AID 743083). Further: nearly all actives have a fitted effect of over 55% in size. Further: potency means the concentration at half of the fitted maximal effect.
Assay [16] in a line: qHTS assay to identify aromatase inhibitors - cell viability counter screen (AID 743084).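 Further: cells stimulated with testosterone during compound exposure; nearly all actives have a fitted effect of over 55% in size.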
The target in assay [17] is Aryl hydrocarbon receptor (Homo sapiens) (UniProt P35869). The assay can be described thus: qHTS assay to identify small molecule that activate the aryl hydrocarbon receptor (AhR) signaling pathway (AID 743085). Further: nearly all actives have a fitted effect of over 15% in size. Further: potency means the concentration at half of the fitted maximal effect.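 On activation: HG2L7.5c1 human HepG2 liver cells with stably integrated DRE-driven firefly reporter; series mostly up to about 70 µM.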 Summed up:
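Cell line HG2L7.5c1 (human hepatoma, 20× DRE-luc). Plated, 5 h 37C, compound/DMSO added, 24 h 37C. CellTiter-Fluor 30 min 37C → fluorescence; then ONE-Glo 30 min RT → luminescence.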

Assay [18] is described as follows: qHTS assay to identify small molecule phospholipidosis (PLD) inducers (AID 1259344; active means well fitted curve in the direction sought with a large enough effect; an effect the other way counts as inactive or inconclusive). Summed up: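 HepG2 cells on collagen I, attached 4 h at 37 C, were co-treated with compound and LipidTOX Red dye for 24 h at 37 C, then fixed with paraformaldehyde plus Hoechst 33342 and imaged by high-content microscopy for phospholipid accumulation.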
For assay [19], the target named is Nuclear receptor subfamily 1 group I member 2 (Rattus norvegicus) (UniProt Q9R1A7). Put plainly: Rat pregnane X receptor (rPXR) activation by small molecules, qHTS assay (AID 1346983). Further: nearly all actives have a fitted effect of over 20% in size. The note with it: rPXR luciferase reporter cells, One-Glo luminescence, 24 h; max activation: hits give high values. Summed up:
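Cell-based rPXR luciferase reporter assay, 2,000 cells per well, rested 5hr at 37 C before compound addition in DMSO, then 24 hr at 37 C. One-Glo reagent was added and luminescence read after 30 min at room temperature.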
On the % scale 0 is the no-effect control and ±100 the full control effect.

Sequence of Aryl hydrocarbon receptor (Homo sapiens) (P35869 whole entry, looked up): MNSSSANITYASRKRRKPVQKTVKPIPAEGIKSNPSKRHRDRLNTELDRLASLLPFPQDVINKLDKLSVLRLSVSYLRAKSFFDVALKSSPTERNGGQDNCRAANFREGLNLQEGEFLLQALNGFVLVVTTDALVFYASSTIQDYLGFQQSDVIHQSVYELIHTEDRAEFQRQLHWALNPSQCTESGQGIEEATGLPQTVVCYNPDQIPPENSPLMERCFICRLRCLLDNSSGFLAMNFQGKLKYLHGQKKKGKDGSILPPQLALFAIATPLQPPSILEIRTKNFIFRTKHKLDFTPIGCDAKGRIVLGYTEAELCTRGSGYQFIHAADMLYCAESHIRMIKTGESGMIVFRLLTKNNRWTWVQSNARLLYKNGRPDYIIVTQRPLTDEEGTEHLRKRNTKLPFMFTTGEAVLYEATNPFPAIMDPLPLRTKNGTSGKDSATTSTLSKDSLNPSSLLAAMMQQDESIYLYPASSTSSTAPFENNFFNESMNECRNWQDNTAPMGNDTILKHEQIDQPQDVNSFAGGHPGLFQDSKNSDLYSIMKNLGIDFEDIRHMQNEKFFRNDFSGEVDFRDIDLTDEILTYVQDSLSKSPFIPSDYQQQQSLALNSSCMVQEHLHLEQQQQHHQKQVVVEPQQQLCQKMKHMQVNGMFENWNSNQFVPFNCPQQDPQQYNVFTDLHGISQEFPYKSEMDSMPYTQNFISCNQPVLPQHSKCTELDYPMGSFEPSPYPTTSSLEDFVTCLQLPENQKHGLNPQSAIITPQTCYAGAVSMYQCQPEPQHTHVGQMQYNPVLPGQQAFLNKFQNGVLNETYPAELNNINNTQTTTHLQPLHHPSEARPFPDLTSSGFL
Sequence of Aromatase (Homo sapiens) (P11511 whole entry, looked up): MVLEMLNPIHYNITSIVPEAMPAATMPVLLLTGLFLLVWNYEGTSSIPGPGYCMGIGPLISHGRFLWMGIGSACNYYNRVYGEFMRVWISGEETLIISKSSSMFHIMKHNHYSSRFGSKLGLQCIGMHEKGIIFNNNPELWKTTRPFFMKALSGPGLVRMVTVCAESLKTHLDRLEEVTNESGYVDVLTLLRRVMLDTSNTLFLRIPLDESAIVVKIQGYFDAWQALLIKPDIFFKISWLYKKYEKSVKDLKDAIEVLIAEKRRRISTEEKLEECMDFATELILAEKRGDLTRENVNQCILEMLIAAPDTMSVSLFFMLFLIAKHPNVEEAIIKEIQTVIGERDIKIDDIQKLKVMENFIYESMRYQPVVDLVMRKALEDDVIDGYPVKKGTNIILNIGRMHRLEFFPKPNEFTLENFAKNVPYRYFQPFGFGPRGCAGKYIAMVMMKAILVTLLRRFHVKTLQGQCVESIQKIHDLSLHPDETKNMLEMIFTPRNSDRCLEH
Sequence of Nuclear receptor subfamily 1 group I member 2 (Rattus norvegicus) (Q9R1A7 whole entry, looked up): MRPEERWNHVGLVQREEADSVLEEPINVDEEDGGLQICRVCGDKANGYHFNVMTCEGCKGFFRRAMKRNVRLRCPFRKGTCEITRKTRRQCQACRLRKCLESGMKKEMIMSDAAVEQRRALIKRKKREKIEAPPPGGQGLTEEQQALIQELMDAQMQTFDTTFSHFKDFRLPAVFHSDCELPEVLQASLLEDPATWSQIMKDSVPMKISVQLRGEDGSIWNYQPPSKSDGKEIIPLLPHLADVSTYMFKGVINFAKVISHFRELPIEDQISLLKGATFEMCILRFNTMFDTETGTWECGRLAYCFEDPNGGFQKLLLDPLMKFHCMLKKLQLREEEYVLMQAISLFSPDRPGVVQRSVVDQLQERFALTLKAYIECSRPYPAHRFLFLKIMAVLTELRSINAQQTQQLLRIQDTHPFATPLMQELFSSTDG

Regarding `CC[N+](C)(CC)CCOC(=O)C(O)(c1ccccc1)c1ccccc1`, the Potency entry in [1], in [2], in assay [3], in [4], in [6] and in [7] was “inactive” in each case. Further, the Potency result in assay [9], in assay [10], in assay [11], in assay [12], in assay [13] and in assay [14] was “inactive” in each case. In addition, the Potency result (in [15]; with Aromatase (Homo sapiens); in assay [16]; in assay [17]; in [18]) was “inactive” each time. The molecule was classed as inactive in assay [5] and in [8]. In addition, the max activation in assay [19] was -2.16%.
With `CCCCNCC(O)c1ccc(O)cc1` (stereo not given), the Potency entry in assay [1], in [2], in assay [3], in assay [4], in [6] and in [7] was “inactive” throughout. For the same molecule, the Potency result in assay [9], in assay [10], in [11], in assay [12], in assay [13] and in [14] was “inactive” in each case. For the same molecule, the Potency result in [15] and in assay [18] was “inactive” each time. Also, the molecule was classed as inactive in assay [5] and in assay [8]. Besides, the max activation in assay [19] was -0.163%.
Consider `O=[N+]([O-])c1ccccc1Cl`, for which the Potency result (in assay [4]; in assay [6]; in assay [9]; in assay [10]; in assay [11]; with Aromatase (Homo sapiens)) was “inactive” each time. In addition, in assay [17], the Potency entry is “inactive”. The outcome in assay [5] and in assay [8] was inactive.
For the molecule `C=CC(=O)OCCCCCCCC(C)C`, the Potency result (with Aromatase (Homo sapiens); in assay [17]) was “inactive” in each case.
Regarding `Oc1c(Cl)cc(Cl)cc1Cl`, the Potency result in assay [4], in assay [6], in assay [7], in assay [9], in assay [10] and in assay [11] was “inactive” throughout. Besides, in the assay with Aromatase (Homo sapiens), the Potency entry was “inactive”. Further, the result in assay [5] and in assay [8] was inactive.
As to `N#CCCNCCC#N`, the Potency entry (with Aromatase (Homo sapiens); in [17]) was “inactive” in each case.
Regarding `CCC1(c2cnc[nH]2)Cc2ccccc2C1`, the Potency result in assay [1], in assay [2], in assay [3], in assay [4], in assay [6] and in [7] was “inactive” in each case. Further, the Potency result in assay [9], in [10], in assay [11], in assay [12], in assay [13] and in assay [14] was “inactive” in each case. For the same molecule, the Potency entry in [15], in [16] and in assay [18] was “inactive” in each case. Moreover, the molecule was called inactive in assay [5] and in assay [8]. Besides, the Potency with Aromatase (Homo sapiens) was 26.6 µM (active); in assay [17], 23.7 µM (active) and 8.41 µM (active).
In the case of `NC(=Nc1ccccc1)Nc1ccccc1`, the Potency with Aromatase (Homo sapiens) was 23.7 µM (active).
Regarding `c1ccccc1`, the Potency entry in assay [1], in [2], in [3], in [4], in assay [6] and in assay [7] was “inactive” throughout. For the same molecule, the Potency result in assay [9], in assay [10], in assay [11], in assay [12], in assay [13] and in [14] was “inactive” throughout. Moreover, the Potency entry (in assay [15]; with Aromatase (Homo sapiens); in assay [16]) was “inactive” throughout. Also, the call in [5] and in [8] was inactive.
Take `Cc1cc([N+](=O)[O-])ccc1N`: the Potency result (with Aromatase (Homo sapiens); in assay [17]) was “inactive” throughout.
For `COc1ccccc1[N+](=O)[O-]`, the Potency entry (in the assay with Aromatase (Homo sapiens); in assay [17]) was “inactive” throughout.
Turning to `C[C@@]12C(=O)OC(=O)[C@]1(C)C1CCC2O1`, in the assay with Aromatase (Homo sapiens), the Potency was 3.59 µM (active). In addition, in assay [17], the Potency result was “inactive”.
As to `O=P(OC(CCl)CCl)(OC(CCl)CCl)OC(CCl)CCl`, the Potency entry in assay [17] was “inactive”.
With `CN(C)CCCCCCN(C)C`, the Potency result in [2], in [3], in assay [4], in [6], in [7] and in assay [9] was “inactive” each time. The Potency result in [10], in assay [11], in assay [12], in assay [13], in assay [14] and in assay [15] was “inactive” each time. Besides, the Potency entry (with Aromatase (Homo sapiens); in assay [16]; in assay [17]) was “inactive” in each case. Moreover, the call in assay [5] and in assay [8] was inactive.
